tim23-1 inh: tim23-1 yeast growth inhibition | S. cerevisiae tim23-1 growth, BacTiter-Glo luminescence, 24 h | inhibition, % at 20 µM | 330,000 tested, 1.3% active;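 active means growth inhibition of the mutant yeast at or above 50%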;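 further: temperature-sensitive mutant grown at 25 °C; plate controls were DMSO-treated mutant yeast for no effect and medium wells lacking yeast for full effect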
tim10-1 inh: inhibits growth of tim10-1 mutant yeast; S. cerevisiae tim10-1 ts strain growth, BacTiter-Glo, 24 h; 330,000 tested, 2.2% active; inhibition, % at 20 µM;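 active means inhibition of at least 40%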;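 further: mutant grown at 25 °C; 0% = DMSO wells with yeast and 100% = wells holding no yeast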
SKKanGAS inh: blocks kanamycin growth of S. pyogenes SKKanGAS strain; BacTiter-Glo, 6 h; 300,000 tested, 1.3% active; inhibition, % at 7.5 µM; AID 1662;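 active means mean replicate score, as percent of positive control median, at least 50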;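 further: strain carries kanamycin resistance gene driven by streptokinase promoter and grows in 40 µg/ml kanamycin; loss of luminescence reflects streptokinase promoter inhibition or plain growth inhibition; 0% = median of DMSO wells and 100% = positive control at its reference dose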
TIM10 inh: TIM10 yeast growth inhibition; S. cerevisiae TIM10 strain growth, BacTiter-Glo luminescence, 24 h; inhibition, % at 10 µM; 330,000 tested, 1.4% active; AID 463195;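 active means inhibition of 40% or more at the single tested concentration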;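 further: wild-type TIM10 isogenic control strain grown at permissive 25 °C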
NALP3 yeast inh: NALP3 inhibition in yeast | Yeast reconstituted NLRP3/ASC/caspase-1, beta-gal luminescence, 24 h | inhibition, % at 10 µM | 330,000 tested, 0.39% active;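 active means inhibition of 50% or more; inactive means inhibition below 50%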;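 further: plate controls were induced DMSO wells for no effect and uninduced yeast grown without galactose for full effect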
NALP3 yeast conf: NALP3 inhibition confirmation in yeast | shares compounds with NALP3 yeast inh | AID 435006 | yeast expressing human NALP3, luminescence | 1,300 tested, 81% active | inhibition, % at 10 µM; in the data active means inhibition above about 48%
Casp1 ASC ctr: counter-screen for NALP3 inhibitors: yeast caspase-1-ASC; shares compounds with NALP3 yeast inh; AID 488784; yeast expressing Caspase-1-ASC, luminescence counter screen; inhibition, % at 10 µM; 1,000 tested, 66% active
NALP3 yeast rt: yeast NALP3 inhibition, confirmed on retest | inhibition, % at 10 µM | AID 488794 | 1,000 tested, 53% active | shares compounds with NALP3 yeast inh | yeast expressing human NALP3, luminescence read-out
An asterisk follows results filed as active; . = no result given. Rows were chosen to be rich in hits. Some 4.6% of all compounds tested hit in one or more screens of this group. Unless noted, no stated cut-off is given here; in the data, active means inhibition above about 50%; inactive means the rest.

SMILES	tim23-1 inh	tim10-1 inh	SKKanGAS inh	TIM10 inh	NALP3 yeast inh	NALP3 yeast conf	Casp1 ASC ctr	NALP3 yeast rt
Cc1cc(OCC(=O)NCc2ccc(S(N)(=O)=O)cc2)c2c3c(c(=O)oc2c1)CCC3	4	3	20	-2	1	.	.	.
C[C@]12CCC(=O)C[C@H]1CC[C@@H]1[C@@H]2CC[C@]2(C)C(=O)CC[C@@H]12	29	13	.	7	66*	70*	61*	49
C[C@]12CCC3C(CC[C@H]4CC(=O)CC[C@]34C)C1CCC2=O (stereo partly specified)	-24	-41	.	-44	61*	56*	.	.
Cc1c(-c2cccc(Cl)c2)nc2ccccc2c1C(=O)N1CCC2(CC1)OCCO2	28	26	-5	23	77*	45	21	13
C[C@]12CC[C@H](O)CC1=CC[C@@H]1[C@@H]2CC[C@@]2(C)[C@H]1CC[C@]2(C)O	22	35	2	19	59*	67*	59*	47
C[C@]12CCC3C(CC[C@H]4C[C@H](O)CC[C@]34C)C1CCC2=O (stereo partly specified)	39	2	.	-18	53*	68*	.	.
C=CCn1c(O)c(C(CC)=Nc2ccc3c(c2)CCC3)c(=O)[nH]c1=O	28	24	38	1	11	.	.	.
Cn1c(=O)cc(OCCCC(=O)N2CCC3(CC2)OCCO3)c2ccccc21	6	4	-1	8	10	.	.	.
CCN(CCNc1ccc([N+](=O)[O-])c2cccnc12)S(=O)(=O)c1ccc(Cl)cc1	8	12	-1	2	50*	65*	37	34
CC(N)C(=O)OC(C)(C)Cc1ccc(Cl)cc1 (stereo unspecified)	11	12	.	14	69*	56*	48	56*
O=S(=O)(NC1CCCC1)OCC(Cl)(Cl)Cl	29	7	5	9	0	.	.	.
O=C(Nc1ccccc1)c1c(O)c2c(n(Cc3ccco3)c1=O)CCCC2	-3	2	-4	-9	1	.	.	.
Nc1c2c(nc3sc4c(c13)CCCCC4)CCCC2	32	9	-3	30	63*	79*	39	40
O=C1NC(=S)NC(=O)C1=Cc1ccc(Br)s1	31	15	-5	14	17	.	.	.
CCOc1cc2c(cc1OCC)-n1cccc1C(c1cccc([N+](=O)[O-])c1)NC2 (stereo unspecified)	19	23	-3	-6	18	.	.	.
CN(C)c1ccc(C=C(C#N)C#N)cc1	20	32	0	12	31	.	.	.
CN1CCC(c2c[nH]c3ccccc23)C1 (stereo unspecified)	16	28	17	6	15	.	.	.
Fc1ccc(C(OCCN2CCN(CCCc3ccccc3)CC2)c2ccc(F)cc2)cc1	-65	-54	5	-78	50*	59*	.	.
CCCCCCn1c(=O)c(C(=O)Nc2nc(CC(=O)OCC)cs2)c(O)c2ccccc21	10	-13	-9	-5	5	.	.	.
COc1ccc(C(=O)C(Cc2ccccc2)N(C)C)cc1 (stereo unspecified)	19	22	-8	-4	56*	72*	44	39
COC(=O)C1=C(c2ccc(OC(F)(F)F)cc2)C[C@@H]2CC[C@H]1N2C(=O)N1CCOCC1	25	2	.	11	2	.	.	.
COCCCNC(=O)c1c(NC(=O)c2ccccc2Cl)n(Cc2ccccc2)c2nc3ccccc3nc12	27	22	32	17	1	.	.	.
CCOC(=O)c1ccc(-[n+]2c(-c3ccccc3)cc(-c3ccccc3)cc2-c2ccccc2)cc1	18	19	2	-1	15	.	.	.
CCC(=O)c1ccc(OCC(=O)N2CCN(CC(=O)Nc3ccccc3C(F)(F)F)CC2)cc1	9	2	.	4	10	.	.	.
c1ccc2nc(N3CCNCC3)ccc2c1	2	-33	.	0	10	.	.	.
SMILES	tim23-1 inh	tim10-1 inh	SKKanGAS inh	TIM10 inh	NALP3 yeast inh	NALP3 yeast conf	Casp1 ASC ctr	NALP3 yeast rt
COc1ccc(CCn2c(O)c(C=NCCN3CCCCC3)c(=O)[nH]c2=O)cc1OC	3	19	2	-4	11	.	.	.
O=[N+]([O-])c1cc(F)c(N2CCCC2)cc1Br	14	4	9	3	67*	82*	80*	64*
C[C@]12CCC3C(CC[C@H]4C[C@H](OC(=O)c5cccnc5)CC[C@]34C)C1CCC2=O (stereo partly specified)	30	25	.	4	54*	60*	.	.
CN(C)C(Cc1ccc(C#N)cc1)C(=O)c1ccccc1 (stereo unspecified)	13	35	4	-7	8	.	.	.
COC(=O)C1=C(c2ccc(OC)c(OC)c2)C[C@@H]2CC[C@H]1N2C(=O)NCCCOC(C)C	9	-4	.	5	24	.	.	.
CN(C)C(Cc1ccccc1)C(=O)c1ccc(-c2ccccc2)cc1 (stereo unspecified)	22	29	11	-18	56*	67*	55*	62*
C[C@H](O)[C@H]1CC[C@H]2[C@@H]3CCC4=CC(=O)CC[C@]4(C)[C@H]3CC[C@]12C	13	-28	-11	-93	52*	73*	42	40
O=[N+]([O-])c1ccc(N2CCCCCC2)c2ncccc12	10	16	18	-1	54*	56*	53*	52*
Nc1ncc([N+](=O)[O-])s1	-16	-12	.	7	-1	.	.	.
CC(C)[C@H]1CC2C3CC=C4C[C@@H](O)CC[C@]4(C)C3CC[C@]2(C)[C@H]1O (stereo partly specified)	21	2	.	19	53*	56*	.	.
C[C@]12C[C@H](O)[C@@H](O)CC1=CCC1C2CC[C@@]2(C)C1CC[C@@H]2O (stereo partly specified)	13	2	.	-6	55*	66*	.	.

Screens from PubChem BioAssay.
